Rows were chosen to be rich in hits. Some 3.2% of all compounds tested hit in one or more screens of this group.
FBA Mtb inh: inhibits M. tuberculosis FBA enzyme | purified M. tuberculosis FBA, fluorescence read-out | actives 2.3% (n = 360,000) | inhibition, % at 1 µM | AID 588726 | P9WQA3; in the data active means inhibition above about 27%;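 further: 0% = vehicle and 100% = reference inhibitor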
PriA SSB inh: blocks PriA binding to SSB C-terminal tail; AlphaScreen SSBct-PriA binding, biotinylated peptide; inhibition, % at 33 µM; actives 0.6% (n = 430,000); in the data active means inhibition mostly above about 37%, no sharp cut-off; inactive means mostly below about 20%;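 further: plate controls were negative control peptide for no effect and reference peptide for full effect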
Mtb betalactam: beta-lactam sensitization of Mtb H37Rv; M. tuberculosis H37Rv growth with meropenem, percent inhibition; inhibition, % at 25 µM; actives 0.27% (n = 330,000); AID 434955; call rule not given here;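 further: growth measured after seven days incubation then overnight dye step; 0% = bacteria only wells and 100% = bacteria with antibiotic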
GDH-TPI inh: GDH-TPI coupled enzyme inhibition counter-screen. GDH-TPI coupled enzyme counterscreen, NADH absorbance. inhibition, % at 4.8 µM. actives 1.2% (n = 360,000); in the data active means inhibition above about 30%;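 further: 0% = DMSO wells and 100% = wells lacking the enzyme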
Rv3671c inh: inhibitors of M. tuberculosis serine protease Rv3671c. P9WHR9. inhibition, % at 5.96 µM. AID 2606. actives 0.048% (n = 320,000); in the data active means inhibition above about 38%;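 further: extracellular domain of Rv3671c used as enzyme; 0% = enzyme with DMSO and 100% = no enzyme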
Mtb UGM inh: blocks M. tuberculosis UGM enzyme. purified UGM, fluorescence polarization probe displacement. AID 504406. actives 0.06% (n = 320,000). inhibition, % at 10 µM; in the data active means inhibition above about 10%, passing the limit was not always enough
Target sequence (P9WIQ1 whole entry, looked up): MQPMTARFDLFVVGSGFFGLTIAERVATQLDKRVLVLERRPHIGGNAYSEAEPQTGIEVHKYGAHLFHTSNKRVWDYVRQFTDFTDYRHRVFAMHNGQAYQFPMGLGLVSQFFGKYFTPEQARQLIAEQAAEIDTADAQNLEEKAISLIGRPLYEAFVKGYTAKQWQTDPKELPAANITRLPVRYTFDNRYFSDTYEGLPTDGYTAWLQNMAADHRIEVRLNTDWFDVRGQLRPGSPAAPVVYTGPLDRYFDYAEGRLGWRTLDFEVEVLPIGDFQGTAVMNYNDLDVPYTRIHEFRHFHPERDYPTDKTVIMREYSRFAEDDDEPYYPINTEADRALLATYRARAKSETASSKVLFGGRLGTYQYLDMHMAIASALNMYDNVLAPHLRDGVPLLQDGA
An asterisk follows results filed as active; i = inactive; . = no result given; + = active, no number; ! = repeats disagree.

SMILES | FBA Mtb inh | PriA SSB inh | Mtb betalactam | GDH-TPI inh | Rv3671c inh | Mtb UGM inh
O=C(COC(=O)CNC(=O)C1CCCCC1)Nc1ccccc1 | 3 | 0 | -2 | 6 | 0 | 0
Cc1nc(-c2ccccc2NC(=O)c2cc(=O)[nH]cn2)cs1 | . | -4 | . | . | . | .
COc1ccc(OCCCC(=O)Nc2nc(-c3ccccn3)cs2)cc1 | -1 | -19 | 85 | 5 | 2 | 0
CC(Oc1ccc(F)cc1)C(=O)Nc1nc(-c2ccccn2)cs1 (stereo not given) | 0 | 57* | 88 | 1 | -6 | -1
Cc1ccc(C2C3=C(CC(C)(C)CC3=O)N(CCN3CCOCC3)C3=C2C(=O)CC(C)(C)C3)cc1 | 29* | -15 | -3 | 7 | 0 | -1
CC(C)OCc1ccc(O)c2ncccc12 | . | 87* | . | . | . | .
CCN(CC)C(=O)CSc1n[nH]c(=O)n1CCc1ccccc1 | 148* | -3 | 3 | -3 | 7 | -2
O=[N+]([O-])c1ccccc1N=NNc1ccccc1 | -4 | 0 | . | 13 | . | .
COc1ccc(C2CC(=O)C3=C(C2)Nc2ccccc2N(C(C)=O)C3c2ccco2)cc1 (stereo not given) | 3 | -3 | -11 | 47* | 1 | -1
COc1cc2nc(N(C)C)nc(N)c2cc1OC | 80* | 2 | -1 | 10 | -5 | 1
O=C(NCCn1ccnc1-c1ncccn1)Nc1cccs1 | . | 124* | . | . | . | .
Cc1ccc(/C=N/NC(=O)c2ccc(Br)o2)s1 | -4 | . | -4 | 31* | -2 | -8
CCOc1ccc(/C=C/C(=O)N2CCOCC2)cc1OC | 6 | -1 | -15 | 32* | 1 | 1
C(/C=C/c1ccccc1)=NNc1nc(N2CCCCC2)nc(N2CCCCC2)n1 | . | -12 | . | . | . | .
NC(=S)N/N=C/c1ccc(-c2cccc([N+](=O)[O-])c2)o1 | -2 | . | 93 | 50* | -4 | 3
COc1ccc(S(=O)(=O)Nc2ccn3nccc3c2)cc1OC | . | -8 | . | . | . | .
COC1=C/C(=C/c2c(O)c(C#N)c3ccccn23)C=CC1=O | 8 | . | 5 | 44* | 12 | -4
CCc1ccc(C=NNC(=O)c2ccc(OC3CCCC3)cc2)s1 | . | -4 | . | . | . | .
O=C(O)c1ccccc1NN=Cc1ccccc1 | 5 | 4 | . | 36* | . | .
COc1cc(C(C#N)N2CCC(c3ccccc3)=N2)ccc1O (stereo not given) | 1 | -8 | -8 | 36* | -7 | 2
Cc1cccc2c(N=NC(=O)C(C)n3cnc4ccccc4c3=O)c(O)[nH]c12 (stereo not given) | -3 | -4 | -7 | 35* | -1 | -2
CCCn1cc(SCC(=O)NCc2ccccc2)c2ccccc21 | . | 3 | . | . | . | .
COc1ccc(/C=N/NC(=O)c2nnn(-c3nonc3N)c2-c2cccs2)c(OC)c1 | -1 | . | -6 | 46* | 7 | 2
CCCN1CCCc2cc(CCNS(=O)(=O)c3ccc(Cl)cc3)ccc21 | . | 62* | . | . | . | .
C/C(=N\NC(=O)c1nc2ccccn2c1C)c1cc2ccccc2o1 | 1 | . | 5 | 33* | 1 | 1
SMILES | FBA Mtb inh | PriA SSB inh | Mtb betalactam | GDH-TPI inh | Rv3671c inh | Mtb UGM inh
O=C(C[n+]1cccc2ccccc21)c1ccc([N+](=O)[O-])cc1 | 4 | -15 | -4 | 4 | -1 | -1
O=C(Nc1nccs1)c1ccc(-c2ccc([N+](=O)[O-])cc2)o1 | 0 | -10 | -5 | 5 | 1 | 20*
COc1ccccc1/C=C/C(=O)NC(=S)Nc1ccccn1 | 4 | -19 | 4 | 11 | -54 | 2
O=C(CSc1cccc2cccnc12)Nc1ccc(C(=O)O)cc1 | . | 133* | . | . | . | .
Cc1ccc(/C=N/Nc2nc3ccccc3[nH]2)s1 | 1 | . | 7 | 39* | -1 | 1
CC1(C)CC(N2CCCCC2)=CC(=[N+]2CCCCC2)C1 | -4 | -7 | -9 | 90* | -6 | 3
O=C(CN1CCCCC1)Nc1sc2c(c1C(=O)Nc1ccc(F)cc1)CCCC2 | . | -13 | . | . | . | .
CCCCNC(=O)c1nc(C2CCN(S(=O)(=O)c3c(F)cccc3F)CC2)oc1-c1ccccc1 | 2 | . | . | . | . | .
Cc1nc2ccccn2c1C(=O)NN=Cc1cc(C)n(-c2ccc(Cl)cc2)c1C | . | 22 | . | . | . | .
CCNS(=O)(=O)c1ccc2nc(NC(=O)c3cccnc3)sc2c1 | -1 | -15 | -4 | 70* | -1 | 0
O=C1NC(=S)N(S(=O)(=O)c2c(Cl)cccc2Cl)C1Cc1ccccc1 (stereo not given) | . | 86* | . | . | . | .
CN(N=Cc1ccccc1)C(=S)c1ccccc1 | . | 9 | . | . | . | .
CCOc1cc(/C=N/NC(=O)c2ccc3c(c2)OCCO3)cc(Br)c1O | 5 | . | 8 | 41* | -1 | 0
Cc1oc(-c2ccccc2)nc1CSc1nc(-c2ccncc2)cc(=O)[nH]1 | . | -15 | . | . | . | .
Cc1c(OC(C)C(=O)NCCCN2CCCC2=O)ccc2c3c(c(=O)oc12)CCCC3 (stereo not given) | 43* | 8 | 7 | 3 | -3 | 0
COc1cccc(-c2c(NC(=O)c3ccco3)oc3ccc(Cl)cc3c2=O)c1 | 0 | -8 | 5 | 36* | -2 | 4
Cc1c(Cc2ccccc2)c(=O)oc2cc(O)ccc12 | + | -26 | -4 | 27 | -10 | 1
Nc1ccc2nc(CCCCCCc3nc4ccc(N)cc4[nH]3)[nH]c2c1 | 7 | 33 | -2 | 5 | 8 | 2
CCOC(=O)c1c(NC(=O)c2ccc(S(=O)(=O)N3CCCCC3)cc2)sc2c1CCC2 | . | -1 | . | . | . | .
CCCCc1cc(=O)oc2cc(O)cc(O)c12 | 129* | 5 | -2 | 9 | -6 | 1
COc1ccccc1NS(=O)(=O)c1ccc(N/N=C/c2ccccc2OCC(=O)O)c([N+](=O)[O-])c1 | -6 | . | -1 | 35* | 17 | 2
NC(=O)c1c(NC(=O)C(=O)N2CCOCC2)sc2c1CCCC2 | -4 | 2 | -10 | 20 | -1 | 2
CCCN1CCN(C(=O)c2nn(-c3ccc(OC)cc3)c(=O)c3c2c2ccccc2n3C)CC1 | 2 | 1 | -6 | 13 | 4 | -1
Cc1cc(C)cc(Cn2c3ccc(NC(=S)NC4CCCCC4)cc3c(=O)n2C)c1 | 17 | . | . | 4 | . | .
O=C(Cn1nc(-c2cccs2)c2sc(N3CCCC3)nc2c1=O)Nc1cccc(F)c1 | . | -8 | . | . | . | .
SMILES | FBA Mtb inh | PriA SSB inh | Mtb betalactam | GDH-TPI inh | Rv3671c inh | Mtb UGM inh
O=c1[nH]cc([N+](=O)[O-])c(=O)[nH]1 | . | 7 | . | . | . | .
Cc1c(NC(=S)NN=Cc2ccc(O)cc2)c(=O)n(-c2ccccc2)n1C | . | -3 | . | . | . | .
O=C(/C=C/c1ccccc1)NC(=O)c1ccccc1O | 1 | -13 | 1 | 4 | -2 | -1
CN1CCCN(C(=O)c2ccc(Br)s2)CC1 | -2 | -4 | -3 | 2 | -2 | 3
O=C(Cc1ccc(F)cc1)Nc1ccc2c(c1)N(C(=O)C1CC1)CC2 | . | 6 | . | . | . | .
CCc1cc(=O)oc2c(CNCc3ccccc3F)c(O)c(Cl)cc12 | + | -8 | -5 | 23 | -4 | -1
C=CCN=c1scc(-c2ccccc2)n1/N=C/c1ccccn1 | 2 | i | 87 | 19 | -4 | -1

Screening data: PubChem BioAssay, several laboratories
